B1: unnamed (peptide)
chain: SNRRPVPRRPSQPLN
B2: unnamed (peptide)
chain: TSFKGRPKPPKTLKH
B3: unnamed (peptide)
chain: SGVRLPAPPPPPRRG

Molecular target: AgAbp1
Assay: SPOT peptide array binding signal intensity (averaged, normalized) (arbitrary units (background-subtracted, floor 0; scale differs between SH3 domains)); higher = stronger binding of the SH3 domain to the peptide
How it was run: (§1)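 GST-SH3 fusions from four yeast species, purified on glutathione Sepharose, were incubated at 10 μg/ml overnight at 4°C on membranes of synthetic 15-mer peptides in which cysteines were replaced with serines. Binding signal is the normalized, background-subtracted spot intensity averaged over replicates, in domain-specific arbitrary units.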

Binder	SPOT peptide array binding signal intensity
B1	587
B2	590
B3	606

Molecular target: AgBbc1
Assay: as above
How it was run: as §1

Binder	SPOT peptide array binding signal intensity
B1	790
B2	17.8
B3	1230

Molecular target: AgBem1-D1
Assay: as above
How it was run: as §1

Binder	SPOT peptide array binding signal intensity
B1	12
B2	≤ 0
B3	36

Molecular target: AgBzz1-D1
Assay: as above
How it was run: as §1

Binder	SPOT peptide array binding signal intensity
B1	157
B2	≤ 0
B3	404

Molecular target: AgBzz1-D2
Assay: as above
How it was run: as §1

Binder	SPOT peptide array binding signal intensity
B1	61.8
B2	28
B3	140

Molecular target: AgCyk3
Assay: as above
How it was run: as §1

Binder	SPOT peptide array binding signal intensity
B1	7.5
B2	≤ 0
B3	2

Molecular target: AgFus1
Assay: as above
How it was run: as §1

Binder	SPOT peptide array binding signal intensity
B1	27
B2	3
B3	21

Molecular target: AgHof1
Assay: as above
How it was run: as §1

Binder	SPOT peptide array binding signal intensity
B1	9
B2	22.5
B3	472

Molecular target: AgHse1
Assay: as above
How it was run: as §1

Binder	SPOT peptide array binding signal intensity
B1	18.2
B2	65.5
B3	24.5

Molecular target: AgLsb1
Assay: as above
How it was run: as §1

Binder	SPOT peptide array binding signal intensity
B1	23.5
B2	≤ 0
B3	699

Molecular target: AgLsb4
Assay: as above
How it was run: as §1

Binder	SPOT peptide array binding signal intensity
B1	3680
B2	20
B3	1040

Molecular target: AgMyo5
Assay: as above
How it was run: as §1

Binder	SPOT peptide array binding signal intensity
B1	0.25
B2	1.5
B3	579

Molecular target: AgNbp2
Assay: as above
How it was run: as §1

Binder	SPOT peptide array binding signal intensity
B1	1230
B2	≤ 0
B3	1250

Molecular target: AgRvs167
Assay: as above
How it was run: as §1

Binder	SPOT peptide array binding signal intensity
B1	64.1
B2	2
B3	1310

Molecular target: AgSho1
Assay: as above
How it was run: as §1

Binder	SPOT peptide array binding signal intensity
B1	5.75
B2	≤ 0
B3	36

Molecular target: AgSla1-D1-D2
Assay: as above
How it was run: as §1

Binder	SPOT peptide array binding signal intensity
B1	≤ 0
B2	71
B3	38

Molecular target: AgSla1-D3
Assay: as above
How it was run: as §1

Binder	SPOT peptide array binding signal intensity
B1	3
B2	5.5
B3	61

Molecular target: CaAbp1-D1
Assay: as above
How it was run: as §1

Binder	SPOT peptide array binding signal intensity
B1	328
B2	1460
B3	1510

Molecular target: CaAbp1-D2
Assay: as above
How it was run: as §1

Binder	SPOT peptide array binding signal intensity
B1	574
B2	1380
B3	1030

Molecular target: CaBbc1
Assay: as above
How it was run: as §1

Binder	SPOT peptide array binding signal intensity
B1	1250
B2	43.5
B3	1050

Molecular target: CaBem1-D1
Assay: as above
How it was run: as §1

Binder	SPOT peptide array binding signal intensity
B1	135
B2	≤ 0
B3	544

Molecular target: CaBzz1-D1
Assay: as above
How it was run: as §1

Binder	SPOT peptide array binding signal intensity
B1	380
B2	80.5
B3	3080

Molecular target: CaBzz1-D2
Assay: as above
How it was run: as §1

Binder	SPOT peptide array binding signal intensity
B1	153
B2	67.8
B3	1360

Molecular target: CaCyk3
Assay: as above
How it was run: as §1

Binder	SPOT peptide array binding signal intensity
B1	464
B2	3
B3	44

Molecular target: CaFus1
Assay: as above
How it was run: as §1

Binder	SPOT peptide array binding signal intensity
B1	111
B2	44.5
B3	74

Molecular target: CaHof1
Assay: as above
How it was run: as §1

Binder	SPOT peptide array binding signal intensity
B1	≤ 0
B2	2.75
B3	114

Molecular target: CaHse1
Assay: as above
How it was run: as §1

Binder	SPOT peptide array binding signal intensity
B1	20.5
B2	2.75
B3	20

Molecular target: CaLsb1
Assay: as above
How it was run: as §1

Binder	SPOT peptide array binding signal intensity
B1	2
B2	≤ 0
B3	0.5

Molecular target: CaLsb4
Assay: as above
How it was run: as §1

Binder	SPOT peptide array binding signal intensity
B1	4120
B2	≤ 0
B3	1890

Molecular target: CaMyo5
Assay: as above
How it was run: as §1

Binder	SPOT peptide array binding signal intensity
B1	2.75
B2	2.5
B3	42

Molecular target: CaNbp2
Assay: as above
How it was run: as §1

Binder	SPOT peptide array binding signal intensity
B1	1960
B2	12
B3	216

Molecular target: CaRvs167
Assay: as above
How it was run: as §1

Binder	SPOT peptide array binding signal intensity
B1	303
B2	0.833
B3	1350

Molecular target: CaRvs167-3
Assay: as above
How it was run: as §1

Binder	SPOT peptide array binding signal intensity
B1	3.5
B2	1.5
B3	10.2

Molecular target: CaSho1
Assay: as above
How it was run: as §1

Binder	SPOT peptide array binding signal intensity
B1	≤ 0
B2	0.5
B3	34

Molecular target: CaSla1-D1-D2
Assay: as above
How it was run: as §1

Binder	SPOT peptide array binding signal intensity
B1	1570
B2	196
B3	3580

Molecular target: CaSla1-D3
Assay: as above
How it was run: as §1

Binder	SPOT peptide array binding signal intensity
B1	14.2
B2	≤ 0
B3	77.2

Molecular target: ScAbp1
Assay: as above
How it was run: as §1

Binder	SPOT peptide array binding signal intensity
B1	306
B2	556
B3	452

Molecular target: ScBbc1
Assay: as above
How it was run: as §1

Binder	SPOT peptide array binding signal intensity
B1	478
B2	≤ 0
B3	267

Molecular target: ScBem1-D1
Assay: as above
How it was run: as §1

Binder	SPOT peptide array binding signal intensity
B1	22
B2	6.5
B3	≤ 0

Molecular target: ScBzz1-D1
Assay: as above
How it was run: as §1

Binder	SPOT peptide array binding signal intensity
B1	11.5
B2	26
B3	257

Molecular target: ScBzz1-D2
Assay: as above
How it was run: as §1

Binder	SPOT peptide array binding signal intensity
B1	36.5
B2	18
B3	36

Molecular target: ScCyk3
Assay: as above
How it was run: as §1

Binder	SPOT peptide array binding signal intensity
B1	17
B2	≤ 0
B3	6.5

Molecular target: ScFus1
Assay: as above
How it was run: as §1

Binder	SPOT peptide array binding signal intensity
B1	56.8
B2	≤ 0
B3	3.5

Molecular target: ScHof1
Assay: as above
How it was run: as §1

Binder	SPOT peptide array binding signal intensity
B1	≤ 0
B2	8.5
B3	482

Molecular target: ScHse1
Assay: as above
How it was run: as §1

Binder	SPOT peptide array binding signal intensity
B1	639
B2	542
B3	169

Molecular target: ScLsb1
Assay: as above
How it was run: as §1

Binder	SPOT peptide array binding signal intensity
B1	425
B2	4.75
B3	438

Molecular target: ScLsb2
Assay: as above
How it was run: as §1

Binder	SPOT peptide array binding signal intensity
B1	8.5
B2	≤ 0
B3	438

Molecular target: ScLsb3
Assay: as above
How it was run: as §1

Binder	SPOT peptide array binding signal intensity
B1	6520
B2	≤ 0
B3	2990

Molecular target: ScLsb4
Assay: as above
How it was run: as §1

Binder	SPOT peptide array binding signal intensity
B1	1140
B2	≤ 0
B3	2100

Molecular target: ScMyo3
Assay: as above
How it was run: as §1

Binder	SPOT peptide array binding signal intensity
B1	4.75
B2	3
B3	1670

Molecular target: ScMyo5
Assay: as above
How it was run: as §1

Binder	SPOT peptide array binding signal intensity
B1	2.75
B2	≤ 0
B3	864

Molecular target: ScNbp2
Assay: as above
How it was run: as §1

Binder	SPOT peptide array binding signal intensity
B1	2500
B2	7
B3	622

Molecular target: ScPex13
Assay: as above
How it was run: as §1

Binder	SPOT peptide array binding signal intensity
B1	377
B2	1.5
B3	1050

Molecular target: ScRvs167
Assay: as above
How it was run: as §1

Binder	SPOT peptide array binding signal intensity
B1	2630
B2	≤ 0
B3	3210

Molecular target: ScSho1
Assay: as above
How it was run: as §1

Binder	SPOT peptide array binding signal intensity
B1	83
B2	71
B3	1100

Molecular target: ScSla1-D1-D2
Assay: as above
How it was run: as §1

Binder	SPOT peptide array binding signal intensity
B1	2640
B2	63.5
B3	2820

Molecular target: ScSla1-D3
Assay: as above
How it was run: as §1

Binder	SPOT peptide array binding signal intensity
B1	66.1
B2	7
B3	9

Molecular target: SpAbp1-D1
Assay: as above
How it was run: as §1

Binder	SPOT peptide array binding signal intensity
B1	352
B2	174
B3	2280

Molecular target: SpBbc1
Assay: as above
How it was run: as §1

Binder	SPOT peptide array binding signal intensity
B1	472
B2	0.5
B3	19.2

Molecular target: SpBzz1-D1
Assay: as above
How it was run: as §1

Binder	SPOT peptide array binding signal intensity
B1	500
B2	207
B3	3360

Molecular target: SpBzz1-D2
Assay: as above
How it was run: as §1

Binder	SPOT peptide array binding signal intensity
B2	≤ 0
B3	1490

Molecular target: SpCyk3
Assay: as above
How it was run: as §1

Binder	SPOT peptide array binding signal intensity
B2	≤ 0
B3	17

Molecular target: SpHof1
Assay: as above
How it was run: as §1

Binder	SPOT peptide array binding signal intensity
B2	27
B3	248

Molecular target: SpHof1-2
Assay: as above
How it was run: as §1

Binder	SPOT peptide array binding signal intensity
B2	≤ 0
B3	231

Molecular target: SpHof1-3
Assay: as above
How it was run: as §1

Binder	SPOT peptide array binding signal intensity
B2	183
B3	1500

Molecular target: SpHse1
Assay: as above
How it was run: as §1

Binder	SPOT peptide array binding signal intensity
B2	79
B3	67.5

Molecular target: SpLsb1
Assay: as above
How it was run: as §1

Binder	SPOT peptide array binding signal intensity
B2	2.5
B3	870

Molecular target: SpLsb4
Assay: as above
How it was run: as §1

Binder	SPOT peptide array binding signal intensity
B2	12.5
B3	6010

Molecular target: SpMyo1
Assay: as above
How it was run: as §1

Binder	SPOT peptide array binding signal intensity
B2	≤ 0
B3	502

Molecular target: SpNbp2
Assay: as above
How it was run: as §1

Binder	SPOT peptide array binding signal intensity
B2	22
B3	26

Molecular target: SpPex13
Assay: as above
How it was run: as §1

Binder	SPOT peptide array binding signal intensity
B2	≤ 0
B3	35

Molecular target: SpRvs167
Assay: as above
How it was run: as §1

Binder	SPOT peptide array binding signal intensity
B2	2
B3	2550

Molecular target: SpSla1-D1-D2
Assay: as above
How it was run: as §1

Binder	SPOT peptide array binding signal intensity
B2	3
B3	993

Molecular target: SpSla1-D3
Assay: as above
How it was run: as §1

Binder	SPOT peptide array binding signal intensity
B2	2
B3	0.5

Source: the supplement of paper PMC4466140
